Results filed as inconclusive are left out. Values without a mark were called inactive. Calls come from the whole dose curve; as a rule, active = well fitted inhibition curve with a large enough effect; inconclusive = small, poorly fitted or top-dose-only effect; inactive = flat fitted curve, though single readings scatter.
target: Calcium and integrin-binding protein 1 (Homo sapiens) (UniProt Q99828); test: Primary qHTS for Identification of Calcium Integrin Binding Protein 1 (CIB1) Competitor (AID 1508620); conditions: CIB1-GST / FITC-alphaIIb peptide fluorescence polarization; series mostly up to 114 µM; activity change, negative = inhibition: at the top concentration;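 note: GST tagged CIB1 binding a fluorescein labelled alphaIIb integrin peptide tracer; top concentration of the series differs between compounds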
How it was run: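 Fluorescence polarization competition: CIB1-GST (1 uM final) preincubated with compound 15 min at room temperature, then FITC-labeled alphaIIb peptide (100 nM final) added for another 15 min. Polarization read at Ex 480/Em 540.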
% is set by controls: 0 for no effect and ±100 for the full control effect.

Sequence of Calcium and integrin-binding protein 1 (Homo sapiens) (Q99828 whole entry, looked up): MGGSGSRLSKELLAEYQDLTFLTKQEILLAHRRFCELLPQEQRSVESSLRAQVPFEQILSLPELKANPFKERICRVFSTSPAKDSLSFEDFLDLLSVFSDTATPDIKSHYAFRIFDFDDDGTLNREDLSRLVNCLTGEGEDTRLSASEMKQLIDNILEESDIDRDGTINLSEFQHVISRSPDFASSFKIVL

Compound | activity change, negative = inhibition
Cc1cc(N[S+](=O)([O-])c2ccc(NC(=O)Cc3ccc(F)c(C(F)(F)F)c3)cc2)no1 | -10.4%
COc1ccccc1N1C(=O)c2ccccc2C1=O | 0.214%
O=C1CCc2cc(S(=O)(=O)Nc3ccc(F)c(Cl)c3)ccc2N1 | -3.43%
O=C1Cc2cc(S(=O)(=O)N3CCN(c4ccc(Br)cc4)CC3)ccc2N1 | 0.193% [at 228 µM]
C[C@H]1CN(S(=O)(=O)c2ccc3c(c2)OCCO3)CCN1S(=O)(=O)c1c(F)cccc1F | 0.806%
Nc1scc2c(C(=O)O)nn(-c3ccccc3)c(=O)c12 | -15.9%
CC(C)(C)c1cccc(NC(=O)Nc2nnc(-c3ccncc3)s2)c1 | -2.11%
COc1ccc(CN(Cc2ccccc2)C(=O)c2ccccc2)cc1COc1ccc(NC(C)=O)cc1 | 0.803%
N#Cc1nc(Nc2ccc(Br)cc2)nc(NC2CCCC2)n1 | 8.95%
CC(=O)Nc1cccc(S(=O)(=O)N2CCCN(S(=O)(=O)c3ccc4c(c3)OCCO4)CC2)c1 | -5.67%
Cc1csc(CNc2ncnc3ccc(-c4ccc5c(c4)OCCO5)cc23)c1 | 0.566%
Fc1cc(Nc2nc(-c3ccncc3)nc3ccccc23)ccc1-c1cccc(C(F)(F)F)c1 | 2.8%
O=C1N/C(=C\c2ccco2)C(=O)N1Cc1ccccc1 | -0.738%
COc1cc(-c2nc(Nc3ccc(F)c(F)c3)c3ccccc3n2)ccn1 | 8.98%
Cn1c(SCC(=O)c2cc3ccccc3o2)nnc1-c1ccccc1 | 1.04%
Cc1ccc(CNc2ccc(N3CCN(C)CC3=O)cc2)cc1 | -1.44%
NC(=O)C1CCN(c2nc(-c3ccccc3[N+](=O)[O-])cs2)CC1 | -7.41%

Reference: PubChem BioAssay (NCATS)
